The supplement of paper PMC4466140

Tests used:
Assay in all cases: SPOT peptide array binding signal intensity (averaged, normalized) (arbitrary units (background-subtracted, floor 0; scale differs between SH3 domains)); higher = stronger binding of the SH3 domain to the peptide
[1] = biological target: AgAbp1
Procedure, shortened: (§1)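 Detection of bound protein relied on anti-GST antibody, an HRP anti-mouse secondary and luminol, with imaging and quantification in Genespotter. The bound protein was GST-fused SH3 domains from four yeast species, incubated at 10 μg/ml overnight at 4°C in TBS-based blocking buffer on cellulose membranes carrying synthetic 15-mer peptides with cysteines replaced by serines. Binding signal is normalized, background-subtracted spot intensity averaged over replicates, in arbitrary units that differ between domains.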

[2] = biological target: AgBbc1
Procedure, shortened: as §1

[3] = biological target: AgBem1-D1
Procedure, shortened: as §1

[4] = biological target: AgBzz1-D1
Procedure, shortened: as §1

[5] = biological target: AgBzz1-D2
Procedure, shortened: as §1

[6] = biological target: AgCyk3
Procedure, shortened: as §1

[7] = biological target: AgFus1
Procedure, shortened: as §1

[8] = biological target: AgHof1
Procedure, shortened: as §1

[9] = biological target: AgHse1
Procedure, shortened: as §1

[10] = biological target: AgLsb1
Procedure, shortened: as §1

[11] = biological target: AgLsb4
Procedure, shortened: as §1

[12] = biological target: AgMyo5
Procedure, shortened: as §1

[13] = biological target: AgNbp2
Procedure, shortened: as §1

[14] = biological target: AgRvs167
Procedure, shortened: as §1

[15] = biological target: AgSho1
Procedure, shortened: as §1

[16] = biological target: AgSla1-D1-D2
Procedure, shortened: as §1

[17] = biological target: AgSla1-D3
Procedure, shortened: as §1

[18] = biological target: CaAbp1-D1
Procedure, shortened: as §1

[19] = biological target: CaAbp1-D2
Procedure, shortened: as §1

[20] = biological target: CaBbc1
Procedure, shortened: as §1

[21] = biological target: CaBem1-D1
Procedure, shortened: as §1

[22] = biological target: CaBzz1-D1
Procedure, shortened: as §1

[23] = biological target: CaBzz1-D2
Procedure, shortened: as §1

[24] = biological target: CaCyk3
Procedure, shortened: as §1

[25] = biological target: CaFus1
Procedure, shortened: as §1

[26] = biological target: CaHof1
Procedure, shortened: as §1

[27] = biological target: CaHse1
Procedure, shortened: as §1

[28] = biological target: CaLsb1
Procedure, shortened: as §1

[29] = biological target: CaLsb4
Procedure, shortened: as §1

[30] = biological target: CaMyo5
Procedure, shortened: as §1

[31] = biological target: CaNbp2
Procedure, shortened: as §1

[32] = biological target: CaRvs167
Procedure, shortened: as §1

[33] = biological target: CaRvs167-3
Procedure, shortened: as §1

[34] = biological target: CaSho1
Procedure, shortened: as §1

[35] = biological target: CaSla1-D1-D2
Procedure, shortened: as §1

[36] = biological target: CaSla1-D3
Procedure, shortened: as §1

[37] = biological target: ScAbp1
Procedure, shortened: as §1

[38] = biological target: ScBbc1
Procedure, shortened: as §1

[39] = biological target: ScBem1-D1
Procedure, shortened: as §1

[40] = biological target: ScBzz1-D1
Procedure, shortened: as §1

[41] = biological target: ScBzz1-D2
Procedure, shortened: as §1

[42] = biological target: ScCyk3
Procedure, shortened: as §1

[43] = biological target: ScFus1
Procedure, shortened: as §1

[44] = biological target: ScHof1
Procedure, shortened: as §1

[45] = biological target: ScHse1
Procedure, shortened: as §1

[46] = biological target: ScLsb1
Procedure, shortened: as §1

[47] = biological target: ScLsb2
Procedure, shortened: as §1

[48] = biological target: ScLsb3
Procedure, shortened: as §1

[49] = biological target: ScLsb4
Procedure, shortened: as §1

[50] = biological target: ScMyo3
Procedure, shortened: as §1

[51] = biological target: ScMyo5
Procedure, shortened: as §1

[52] = biological target: ScNbp2
Procedure, shortened: as §1

[53] = biological target: ScPex13
Procedure, shortened: as §1

[54] = biological target: ScRvs167
Procedure, shortened: as §1

[55] = biological target: ScSho1
Procedure, shortened: as §1

[56] = biological target: ScSla1-D1-D2
Procedure, shortened: as §1

[57] = biological target: ScSla1-D3
Procedure, shortened: as §1

[58] = biological target: SpAbp1-D1
Procedure, shortened: as §1

[59] = biological target: SpBbc1
Procedure, shortened: as §1

[60] = biological target: SpBzz1-D1
Procedure, shortened: as §1

[61] = biological target: SpBzz1-D2
Procedure, shortened: as §1

[62] = biological target: SpCyk3
Procedure, shortened: as §1

[63] = biological target: SpHof1
Procedure, shortened: as §1

[64] = biological target: SpHof1-2
Procedure, shortened: as §1

[65] = biological target: SpHof1-3
Procedure, shortened: as §1

[66] = biological target: SpHse1
Procedure, shortened: as §1

[67] = biological target: SpLsb1
Procedure, shortened: as §1

[68] = biological target: SpLsb4
Procedure, shortened: as §1

[69] = biological target: SpMyo1
Procedure, shortened: as §1

[70] = biological target: SpNbp2
Procedure, shortened: as §1

[71] = biological target: SpPex13
Procedure, shortened: as §1

[72] = biological target: SpRvs167
Procedure, shortened: as §1

[73] = biological target: SpSla1-D1-D2
Procedure, shortened: as §1

[74] = biological target: SpSla1-D3
Procedure, shortened: as §1

B1: unnamed (peptide)
chain: QGYPRQPQRPQRYHP
SPOT peptide array binding signal intensity [1]: 15.5 | SPOT peptide array binding signal intensity [2]: 187 | SPOT peptide array binding signal intensity [3]: ≤ 0 | SPOT peptide array binding signal intensity [4]: 8 | SPOT peptide array binding signal intensity [5]: 22.5 | SPOT peptide array binding signal intensity [6]: ≤ 0 | SPOT peptide array binding signal intensity [7]: ≤ 0 | SPOT peptide array binding signal intensity [8]: 0.5 | SPOT peptide array binding signal intensity [9]: 17.5 | SPOT peptide array binding signal intensity [10]: ≤ 0 | SPOT peptide array binding signal intensity [11]: 47 | SPOT peptide array binding signal intensity [12]: ≤ 0 | SPOT peptide array binding signal intensity [13]: ≤ 0 | SPOT peptide array binding signal intensity [14]: 0.333 | SPOT peptide array binding signal intensity [15]: ≤ 0 | SPOT peptide array binding signal intensity [16]: 2 | SPOT peptide array binding signal intensity [17]: ≤ 0 | SPOT peptide array binding signal intensity [18]: 25.5 | SPOT peptide array binding signal intensity [19]: 11 | SPOT peptide array binding signal intensity [20]: 329 | SPOT peptide array binding signal intensity [21]: 15 | SPOT peptide array binding signal intensity [22]: 144 | SPOT peptide array binding signal intensity [23]: 32.5 | SPOT peptide array binding signal intensity [24]: 13 | SPOT peptide array binding signal intensity [25]: ≤ 0 | SPOT peptide array binding signal intensity [26]: ≤ 0 | SPOT peptide array binding signal intensity [27]: ≤ 0 | SPOT peptide array binding signal intensity [28]: ≤ 0 | SPOT peptide array binding signal intensity [29]: 1180 | SPOT peptide array binding signal intensity [30]: ≤ 0 | SPOT peptide array binding signal intensity [31]: ≤ 0 | SPOT peptide array binding signal intensity [32]: 2.5 | SPOT peptide array binding signal intensity [33]: ≤ 0 | SPOT peptide array binding signal intensity [34]: 12.5 | SPOT peptide array binding signal intensity [35]: ≤ 0 | SPOT peptide array binding signal intensity [36]: ≤ 0 | SPOT peptide array binding signal intensity [37]: 10 | SPOT peptide array binding signal intensity [38]: 40.2 | SPOT peptide array binding signal intensity [39]: 2.5 | SPOT peptide array binding signal intensity [40]: ≤ 0 | SPOT peptide array binding signal intensity [41]: 11 | SPOT peptide array binding signal intensity [42]: ≤ 0 | SPOT peptide array binding signal intensity [43]: ≤ 0 | SPOT peptide array binding signal intensity [44]: 0.75 | SPOT peptide array binding signal intensity [45]: ≤ 0 | SPOT peptide array binding signal intensity [46]: 9.5 | SPOT peptide array binding signal intensity [47]: ≤ 0 | SPOT peptide array binding signal intensity [48]: 1040 | SPOT peptide array binding signal intensity [49]: 25 | SPOT peptide array binding signal intensity [50]: ≤ 0 | SPOT peptide array binding signal intensity [51]: ≤ 0 | SPOT peptide array binding signal intensity [52]: 3.5 | SPOT peptide array binding signal intensity [53]: 29.5 | SPOT peptide array binding signal intensity [54]: ≤ 0 | SPOT peptide array binding signal intensity [55]: 16 | SPOT peptide array binding signal intensity [56]: 12 | SPOT peptide array binding signal intensity [57]: ≤ 0 | SPOT peptide array binding signal intensity [58]: ≤ 0 | SPOT peptide array binding signal intensity [59]: 3.5 | SPOT peptide array binding signal intensity [60]: 226 | SPOT peptide array binding signal intensity [61]: 0.5 | SPOT peptide array binding signal intensity [62]: ≤ 0 | SPOT peptide array binding signal intensity [63]: 5 | SPOT peptide array binding signal intensity [64]: ≤ 0 | SPOT peptide array binding signal intensity [65]: 0.5 | SPOT peptide array binding signal intensity [66]: 2 | SPOT peptide array binding signal intensity [67]: 4 | SPOT peptide array binding signal intensity [68]: 1230 | SPOT peptide array binding signal intensity [69]: ≤ 0 | SPOT peptide array binding signal intensity [70]: ≤ 0 | SPOT peptide array binding signal intensity [71]: 1 | SPOT peptide array binding signal intensity [72]: 3 | SPOT peptide array binding signal intensity [73]: ≤ 0 | SPOT peptide array binding signal intensity [74]: ≤ 0

B2: unnamed (peptide)
chain: SHRLWLYAAPKRPKT
SPOT peptide array binding signal intensity [1]: 15.5 | SPOT peptide array binding signal intensity [2]: 42 | SPOT peptide array binding signal intensity [3]: 110 | SPOT peptide array binding signal intensity [4]: 46 | SPOT peptide array binding signal intensity [5]: 42 | SPOT peptide array binding signal intensity [6]: 0.5 | SPOT peptide array binding signal intensity [7]: 296 | SPOT peptide array binding signal intensity [8]: 26 | SPOT peptide array binding signal intensity [9]: 5 | SPOT peptide array binding signal intensity [10]: 0.5 | SPOT peptide array binding signal intensity [11]: 28.5 | SPOT peptide array binding signal intensity [12]: 5.5 | SPOT peptide array binding signal intensity [13]: 29.5 | SPOT peptide array binding signal intensity [14]: 2 | SPOT peptide array binding signal intensity [15]: 23.5 | SPOT peptide array binding signal intensity [16]: 44 | SPOT peptide array binding signal intensity [17]: 11 | SPOT peptide array binding signal intensity [18]: 63 | SPOT peptide array binding signal intensity [19]: 37.5 | SPOT peptide array binding signal intensity [20]: 100 | SPOT peptide array binding signal intensity [21]: 52 | SPOT peptide array binding signal intensity [22]: 73 | SPOT peptide array binding signal intensity [23]: 38.5 | SPOT peptide array binding signal intensity [24]: 7 | SPOT peptide array binding signal intensity [25]: 266 | SPOT peptide array binding signal intensity [26]: 0.5 | SPOT peptide array binding signal intensity [27]: 26.2 | SPOT peptide array binding signal intensity [28]: 1.5 | SPOT peptide array binding signal intensity [29]: 48 | SPOT peptide array binding signal intensity [30]: 18
